# According to PubChem BioAssay (NCATS):
# Values joined by “and” are separate entries in the source; they are usually repeats but may differ in a detail not shown here. Equal entries are not always repeated. Results filed as inconclusive are left out. A call without a number means that no potency is given here. Active and inactive are the calls of the source. Unless noted, calls come from the whole dose curve; as a rule, active = well fitted curve in the direction sought with a large enough effect; inconclusive = small, poorly fitted or top-dose-only effect, or another doubt; inactive = no such curve, though single readings can be large; an effect the other way counts as inactive or inconclusive.
# What was measured:
# [1] = biological target: Alpha-galactosidase A (Homo sapiens) (UniProt P06280); test: Counterscreen for Glucocerebrosidase Inhibitors: qHTS Assay for Human alpha-Galactosidase at pH 4.5 (AID 992)
# How it was run: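 Fluorogenic 4-MU alpha-D-galactoside (80 uM) hydrolysis, 2 nM enzyme, pH 4.5 citrate buffer + 0.005% Tween-20; 20 min RT; NaOH/glycine pH 10 stop; Ex365/Em440. Compounds titrated 0.7 nM–77 uM; Hill-equation AC50.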
# [2] = biological target: alpha-glucosidase (Oryza sativa, rice) (UniProt Q653V4); test: Counterscreen for Glucocerebrosidase Inhibitors: qHTS Assay for Rice alpha-Glucosidase at pH 5.0 (AID 997)
# How it was run: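 Endpoint fluorogenic assay at pH 5.0: compounds (0.7 nM to 77 uM) titrated against 4 nM rice enzyme and 400 uM 4-MU-alpha-glucoside for 20 min at room temperature; NaOH/glycine stop, read ex 365/em 440 nm, Hill-fitted AC50.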
# [3] = qHTS Assay for Lipid Storage Modulators (AID 1519; calls by dose curve); conditions: Drosophila S3 cells, BODIPY lipid droplet/cell ratio, laser cytometry, cells loaded with oleic acid
# How it was run: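 Cells seeded at 5,000 per well were treated with compounds over a concentration series and loaded with oleic acid (400 uM, as added). Lipid droplet fluorescence (488 nm excitation, 500-530 nm channel) was read by laser-scanning cytometry and normalized to 20 uM Triacsin C.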
# [4] = biological target: DNA repair nuclease/redox regulator APEX1 (Homo sapiens) (UniProt P27695); test: qHTS Validation Assay for Inhibitors of the Human Apurinic/apyrimidinic Endonuclease 1 (APE1) (AID 1705;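 note: TAMRA fluorescence gain over two minutes as APE1 cuts a quenched THF abasic duplex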)
# How it was run: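 Human APE1 was preincubated with compound for 15 min at room temperature, then 50 nM (final) THF-abasic double-stranded DNA substrate bearing 5'-TAMRA and 3'-BHQ-2 was added. Incision-driven fluorescence rise (ex 525/em 598 nm) was read kinetically.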
# [5] = Cell Viability - LYMP2-021 (AID 974);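 note: compound exposure lasts 24 hours at 37 °C; nearly all actives have a fitted effect of over 55% in size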; note: potency is the fitted concentration of half-maximal effect
# How it was run: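 In qHTS format, compounds are tested against 2500 lymphoblastoid cells per well for 24 h; viable cell number is inferred from ATP-driven luciferase light, and Hill-equation fitting yields AC50 values.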
# [6] = Cell Viability - LYMP2-023 (AID 975); note: nearly all actives have a fitted effect of over 55% in size; note: potency is the fitted concentration of half-maximal effect
# How it was run: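 In this qHTS, ATP-based luciferase luminescence (CellTiter-Glo) is quantified in human lymphoblastoid cells after 24 hr compound treatment at 37 C; tetraoctylammonium bromide serves as positive control. Concentration-response curves are Hill-fitted to give AC50.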
# [7] = Cell Viability - LYMP2-025 (AID 976); note: potency is the fitted concentration of half-maximal effect
# How it was run: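 Luminescent ATP readout after 24 hr treatment of a human lymphoblastoid line (LYMP2-025, 2500 cells/well, 37 C). Reagent developed 30 min at room temperature; AC50 fitted with the Hill equation.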
# [8] = Cell Viability - LYMP2-002 (AID 977);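 note: compound exposure lasted 24 h at 37 °C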; note: potency is the fitted concentration of half-maximal effect
# How it was run: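 Human lymphoblastoid cells, 2500/well, complete medium; 5 h 37 C settle; compound 24 h 37 C; CellTiter-Glo, 30 min RT; luminescence. Decrease in ATP = cytotoxicity; AC50 via Hill equation.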
# [9] = Cell Viability - LYMP2-006 (AID 978); note: nearly all actives have a fitted effect of over 60% in size; note: potency is the fitted concentration of half-maximal effect
# How it was run: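 Human lymphoblastoid cells, 2500 per well, were preincubated 5 hr at 37 C, then exposed to compounds for 24 hr at 37 C in complete medium. Viability was read as intracellular ATP by CellTiter-Glo luminescence; AC50 from Hill-equation fits of qHTS concentration-response data.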
# [10] = Cell Viability - LYMP2-007 (AID 979);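 note: cells exposed to compound for 24 h before reading; nearly all actives have a fitted effect of over 60% in size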; note: potency is the fitted concentration of half-maximal effect
# How it was run: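 Measured via luciferase-based ATP quantitation: lymphoblastoid cells, 24 hr compound exposure at 37 C, AC50 from Hill fits.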
# [11] = Cell Viability - LYMP2-008 (AID 980); note: nearly all actives have a fitted effect of over 60% in size; note: potency is the fitted concentration of half-maximal effect
# How it was run: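 Measured: ATP-dependent luminescence, proportional to viable cell number, in human lymphoblastoid cells treated 24 hr with compound in complete culture medium. Values are AC50s from Hill-equation modelling of qHTS titrations.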
# [12] = Cell Viability - LYMP2-010 (AID 981); note: nearly all actives have a fitted effect of over 55% in size; note: potency is the fitted concentration of half-maximal effect
# How it was run: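 This 24 hr viability screen uses LYMP2-010 lymphoblastoid cells, quantifies ATP via luciferase luminescence, and derives AC50 from Hill fits of qHTS concentration-response data.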
# [13] = Cell Viability - LYMP2-014 (AID 983); note: nearly all actives have a fitted effect of over 50% in size; note: potency is the fitted concentration of half-maximal effect
# How it was run: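 Quantitative HTS in lymphoblastoid cells: 24 hr compound exposure, then CellTiter-Glo ATP luminescence. Positive control was tetraoctylammonium bromide, 6.4pM to 92 uM.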
# [14] = Cell Viability - LYMP2-016 (AID 984); note: nearly all actives have a fitted effect of over 55% in size; note: potency is the fitted concentration of half-maximal effect
# How it was run: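 Human lymphoblastoid cells (LYMP2-016), 2500/well in complete medium, preincubated 5 hr at 37 C, then compound-treated 24 hr at 37 C. Intracellular ATP read by CellTiter-Glo luminescence after 30 min at room temperature; AC50 from Hill-equation concentration-response fits.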
# [15] = Cell Viability - LYMP2-020 (AID 986); note: nearly all actives have a fitted effect of over 55% in size; note: potency is the fitted concentration of half-maximal effect
# How it was run: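 Cells at 2500 per well receive a 24 hr compound exposure at 37 C. Viability is measured as ATP-dependent luciferase luminescence, with AC50 modeled from qHTS concentration-response curves.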
# [16] = Cell Viability - LYMP2-022 (AID 987); note: nearly all actives have a fitted effect of over 55% in size; note: potency is the fitted concentration of half-maximal effect
# How it was run: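 In this qHTS cytotoxicity screen, compound titrations were incubated 24 hr at 37 C with human lymphoblastoid cells in complete medium. Luciferase-based ATP luminescence provided the viability signal.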
# [17] = Cell Viability - LYMP2-024 (AID 988); note: nearly all actives have a fitted effect of over 60% in size; note: potency is the fitted concentration of half-maximal effect
# How it was run: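 Cells at 2500 per well received compound for 24 hr after a 5 hr settling period. Viability was scored by CellTiter-Glo luminescence, with AC50 from Hill fits.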
# [18] = Cell Viability - LYMP1-002 - Assay at 24 hr (AID 993); note: potency is the fitted concentration of half-maximal effect
# How it was run: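 Viability was judged from intracellular ATP using a luciferase read-out, following a 24-hour compound incubation at 37 C of lymphoblastoid cells seeded at 2500 per well. Concentration-response data were fitted to the Hill equation for AC50.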
# [19] = Cell Viability - LYMP1-002 - Assay at 40 hr (AID 994); note: nearly all actives have a fitted effect of over 60% in size; note: potency is the fitted concentration of half-maximal effect
# How it was run: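 Concentration-dependent ATP loss after 40 hr treatment at 37 C defined toxicity; AC50 values were obtained by fitting the standard Hill equation.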
# [20] = measured here: cell count channel max response
# [21] = measured here: lipid channel max response
# Sequence of Alpha-galactosidase A (Homo sapiens) (P06280 whole entry, looked up): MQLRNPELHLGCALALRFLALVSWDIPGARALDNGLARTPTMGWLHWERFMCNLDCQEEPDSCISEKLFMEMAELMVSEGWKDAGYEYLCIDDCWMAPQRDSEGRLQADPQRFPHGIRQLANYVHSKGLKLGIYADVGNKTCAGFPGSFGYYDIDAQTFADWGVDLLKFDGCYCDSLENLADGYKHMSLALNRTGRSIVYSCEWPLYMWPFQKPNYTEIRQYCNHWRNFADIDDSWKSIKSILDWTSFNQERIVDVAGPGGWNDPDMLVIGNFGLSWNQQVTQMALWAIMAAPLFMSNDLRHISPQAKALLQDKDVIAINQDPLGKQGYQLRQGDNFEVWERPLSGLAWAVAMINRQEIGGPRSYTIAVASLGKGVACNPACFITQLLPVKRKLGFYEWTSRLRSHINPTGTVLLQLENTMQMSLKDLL
# Sequence of DNA repair nuclease/redox regulator APEX1 (Homo sapiens) (P27695 whole entry, looked up): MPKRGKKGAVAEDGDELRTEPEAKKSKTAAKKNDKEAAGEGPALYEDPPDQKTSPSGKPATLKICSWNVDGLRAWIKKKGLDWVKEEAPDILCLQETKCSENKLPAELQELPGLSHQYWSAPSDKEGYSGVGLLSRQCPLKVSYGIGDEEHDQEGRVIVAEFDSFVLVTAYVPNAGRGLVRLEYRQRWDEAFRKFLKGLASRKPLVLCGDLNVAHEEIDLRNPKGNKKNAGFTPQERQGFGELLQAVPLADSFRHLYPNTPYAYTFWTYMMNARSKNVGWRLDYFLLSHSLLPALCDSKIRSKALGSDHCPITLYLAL
smiles,measurement,setting,value
OCc1ccc(-c2nn(Cc3ccccc3)c3ccccc23)o1,outcome,[1],inactive
same,outcome,[2],inactive
COc1cnc(NS(=O)(=O)c2ccc(N)cc2)nc1,"activity change, negative = inhibition",[3]; at 25.7 µM (top of the series),-0.0044% (inactive)
same,"activity change, negative = inhibition",[3]; at 57.5 µM (top of the series),4.6% (inactive)
same,max response,[3]; [20],-12.6% and 15.3%
same,max response,[3]; [21],-11.3% and 19.8%
COc1cc2ncnc(Nc3cccc(Cl)c3)c2cc1OC,outcome,[1],inactive
same,outcome,[2],inactive
same,outcome,[4],inactive
Cc1cccc(Nc2ccncc2S(=O)(=O)NC(=O)NC(C)C)c1,"activity change, negative = inhibition",[3]; at 25.7 µM (top of the series),-1.07% (inactive)
same,"activity change, negative = inhibition",[3]; at 57.5 µM (top of the series),6.92% (inactive)
same,max response,[3]; [20],-3.68% and 16.7%
same,max response,[3]; [21],-4.97% and 28.2%
O=C(N[C@H](CO)[C@H](O)c1ccc([N+](=O)[O-])cc1)C(Cl)Cl,Potency,[5],inactive
same,Potency,[6],inactive
same,Potency,[7],inactive
same,Potency,[8],inactive
same,Potency,[9],inactive
same,Potency,[10],inactive
same,Potency,[11],inactive
same,Potency,[12],inactive
same,Potency,[13],inactive
same,Potency,[14],inactive
same,Potency,[15],inactive
same,Potency,[16],inactive
same,Potency,[17],inactive
same,Potency,[18],inactive
same,Potency,[19],inactive
same,"activity change, negative = inhibition",[3]; at 57.5 µM (top of the series),4.84% (inactive)
same,max response,[3]; [20],-11.7%
same,max response,[3]; [21],-6.22%
COc1ccc2cc3[n+](cc2c1OC)CCc1cc2c(cc1-3)OCO2,Potency,[6],inactive
same,Potency,[7],inactive
same,Potency,[8],inactive
same,Potency,[16],31.6 µM (active)
same,Potency,[17],39.8 µM (active)
same,Potency,[18],inactive
same,Potency,[19],inactive
same,"activity change, negative = inhibition",[3]; at 25.7 µM (top of the series),-1.57% (inactive)
same,max response,[3]; [20],-13.6%
same,max response,[3]; [21],-12.8%
Cc1ccc(S(=O)(=O)N[C@@H](Cc2ccccc2)C(=O)CCl)cc1,outcome,[1],inactive
same,outcome,[2],inactive
same,outcome,[4],inactive
CC(=O)CC(c1ccccc1)c1c(O)c2ccccc2oc1=O (stereo not drawn),"activity change, negative = inhibition",[3]; at 57.5 µM (top of the series),15.6% (inactive)
same,max response,[3]; [20],10.6%
same,max response,[3]; [21],30.9%
COc1ncnc(NS(=O)(=O)c2ccc(N)cc2)c1OC,"activity change, negative = inhibition",[3]; at 25.7 µM (top of the series),-2.34% (inactive)
same,max response,[3]; [20],-20.8%
same,max response,[3]; [21],-23.2%
NNC(=O)c1ccncc1,Potency,[5],inactive
same,Potency,[6],inactive
same,Potency,[7],inactive
same,Potency,[8],inactive
same,Potency,[9],inactive
same,Potency,[10],inactive
same,Potency,[11],inactive
same,Potency,[12],inactive
same,Potency,[13],inactive
same,Potency,[14],inactive
same,Potency,[15],inactive
same,Potency,[16],inactive
same,Potency,[17],inactive
same,Potency,[18],inactive
same,Potency,[19],inactive
same,"activity change, negative = inhibition",[3]; at 25.7 µM (top of the series),-0.316% (inactive)
same,max response,[3]; [20],-8.98%
same,max response,[3]; [21],-8.54%
Nc1ccc(S(=O)(=O)Nc2ccccn2)cc1,"activity change, negative = inhibition",[3]; at 25.7 µM (top of the series),-0.611% (inactive)
same,"activity change, negative = inhibition",[3]; at 57.5 µM (top of the series),8.46% (inactive)
same,max response,[3]; [20],-5.02% and 31.9%
same,max response,[3]; [21],-4.54% and 46.5%
NC(=O)c1cccc(N)c1,outcome,[1],inactive
same,outcome,[2],inactive
same,outcome,[4],inactive
O=C(O)c1cc(=O)[nH]c(=O)[nH]1,Potency,[5],inactive
same,Potency,[6],inactive
same,Potency,[7],inactive
same,Potency,[8],inactive
same,Potency,[9],inactive
same,Potency,[10],inactive
same,Potency,[11],inactive
same,Potency,[12],inactive
same,Potency,[13],inactive
same,Potency,[14],inactive
same,Potency,[15],inactive
same,Potency,[16],inactive
same,Potency,[17],inactive
same,Potency,[18],inactive
same,Potency,[19],inactive
CC(=O)[C@H]1CC[C@H]2[C@@H]3CCC4=CC(=O)CC[C@]4(C)[C@H]3CC[C@]12C,Potency,[9],inactive
same,outcome,[1],inactive
same,outcome,[2],inactive
same,"activity change, negative = inhibition",[3]; at 57.5 µM (top of the series),1.11% (inactive)
same,max response,[3]; [20],-15.2%
same,max response,[3]; [21],-13.1%
same,outcome,[4],inactive
Cc1cc(NS(=O)(=O)c2ccc(N)cc2)no1,Potency,[5],inactive
same,Potency,[6],inactive
same,Potency,[7],inactive
same,Potency,[8],inactive
same,Potency,[9],inactive
same,Potency,[10],inactive
same,Potency,[11],inactive
same,Potency,[12],inactive
same,Potency,[13],inactive
same,Potency,[14],inactive
same,Potency,[15],inactive
same,Potency,[16],inactive
same,Potency,[17],inactive
same,Potency,[18],inactive
same,Potency,[19],inactive
NC(N)=NC(N)=NCCc1ccccc1,Potency,[5],inactive
same,Potency,[6],inactive
same,Potency,[7],inactive
same,Potency,[8],inactive
same,Potency,[9],inactive
same,Potency,[10],inactive
same,Potency,[11],inactive
same,Potency,[12],inactive
same,Potency,[13],inactive
same,Potency,[14],inactive
same,Potency,[16],inactive
same,Potency,[17],inactive
same,Potency,[18],inactive
same,Potency,[19],inactive
same,"activity change, negative = inhibition",[3]; at 25.7 µM (top of the series),-0.801% (inactive)
same,max response,[3]; [20],4.96%
same,max response,[3]; [21],5.89%
CCn1cc(C(=O)O)c(=O)c2cc(F)c(N3CCNCC3)cc21,"activity change, negative = inhibition",[3]; at 25.7 µM (top of the series),0.231% (inactive)
same,"activity change, negative = inhibition",[3]; at 57.5 µM (top of the series),8.94% (inactive)
same,max response,[3]; [20],-2.5% and 14.7%
same,max response,[3]; [21],-2.45% and 30%
CN(C)c1ccc(C(=C2C=CC(=[N+](C)C)C=C2)c2ccc(N(C)C)cc2)cc1,Potency,[5],2.51 µM (active)
same,Potency,[6],3.16 µM (active)
same,Potency,[7],6.31 µM (active)
same,Potency,[8],2.51 µM (active)
same,Potency,[9],3.16 µM (active)
same,Potency,[10],2.51 µM (active)
same,Potency,[11],2 µM (active)
same,Potency,[12],1.26 µM (active)
same,Potency,[13],2 µM (active)
same,Potency,[14],2 µM (active)
same,Potency,[15],2 µM (active)
same,Potency,[16],0.794 µM (active)
same,Potency,[17],2 µM (active)
same,Potency,[18],3.16 µM (active)
same,Potency,[19],3.98 µM (active)
